The source of these data is PubChem BioAssay.

Molecules are shown by their SMILES.

The assay can be described thus: viability profiling in RPMI8226 myeloma cells – cell-based, resazurin fluorescence, basal, 24 h, PK04 Diversity Set, profiling panel (AID 1180).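 Also: RPMI8826 multiple myeloma cell line at 5000 cells per well; test concentration not given here.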 The note with it: higher = more signal. (In general: Resazurin is reduced to fluorescent resorufin, in cell work by metabolically active cells.)
Compound `CCOC(=O)C[C@H]1[C@H](OC(=O)Cc2ccc3c(c2)OCO3)[C@@H](NC(=O)CC(C)C)c2cc(OCCCO)ccc2N1C(=O)Cc1ccc(OC)cc1` had a z-score of 0.2. The figure for `CCOC(=O)C1=C[C@@H](c2ccccc2)N(S(=O)(=O)c2ccc(C)cc2)[C@H]1c1ccccc1Cl` is -1.88; for `C[N+](C)(C)CCCC[C@@H]1NC(=O)[C@H]2C[C@@H](C(=O)NCCCCCCN)[C@@H](c3ccc(O)cc3)N2C1=O` it is 0.976.

`C=C(COC)C(=O)CC[C@@H](OC(=O)c1cccnc1)c1ccc(OCCO)cc1` had a z-score of 0.221. The figure for `COC(=O)[C@@]1(Cc2ccc(OC)cc2)[C@H]2c3cc(C(=O)N4CCCC4)n(Cc4c(-c5ccccc5)noc4C)c3C[C@H]2CN1C(=O)c1ccccc1` is -0.61; for `COCCCNC(=O)[C@]1(CCS(=O)(=O)c2ccccc2)N=C(c2ccc(OCCCO)cc2)O[C@@H]1c1ccccc1CN=[N+]=[N-]` it is -0.601.

As for `COC(=O)[C@@]1(Cc2ccc(F)cc2)[C@H]2c3cc(C(=O)N(C)C)n(CCc4ccc(O)c(OC)c4)c3C[C@H]2CN1C(=O)c1ccccc1`, the z-score was 0.28. The figure for `COC(=O)[C@@]1(Cc2ccccc2)[C@H]2c3cc(C(=O)N(C)C)n(CCN4CNCC4=O)c3C[C@H]2CN1C(=O)c1ccccc1` is 0.432; for `O=C1O[C@H](c2ccccc2)[C@H](c2ccccc2)N2[C@H]1[C@@H](C(=O)Nc1nc3ccccc3s1)[C@]1(C(=O)Nc3ccc(C#CCCO)cc31)[C@H]2c1ccc(O)cc1` it is -2.4; for `COC(=O)c1cn(C[C@@H](Cc2ccccc2)NC(=O)N[C@H](CO)CCc2oc(C(C)=O)c(C(=O)OC)c2C(=O)OC)nn1` it is -0.181. Turning to `COCCOC(=O)N1C(=O)[C@@]2(c3cc(C#CC4=CCCCC4)ccc31)[C@H](C(=O)N1CCCCCCC1)[C@H]1C(=O)O[C@H](c3ccccc3)[C@H](c3ccccc3)N1[C@@H]2c1ccc(O)cc1`, the z-score was -0.258. The figure for `CCOC(=O)C[C@H]1[C@H](OC(=O)c2ccccc2-c2ccccc2)[C@@H](NC(=O)C2CCCCC2)c2cc(OCCCO)ccc2N1C(=O)Cc1ccc(OC)cc1` is -0.466.

Consider `COc1ccc(-c2cc3c(c(CCc4ccccc4)n2)[Si](C(C)C)(C(C)C)OC3)cn1`, for which the z-score came out at 1.18. `COC(=O)[C@@]1(Cc2ccccc2)[C@H]2c3cc(C(=O)N(C)C)n(CCc4ccc(O)c(OC)c4)c3C[C@H]2CN1C(=O)c1ccccc1` had a z-score of 0.0379.

Take `COC(=O)Cn1c(C(=O)N(C)C)cc2c1C[C@H]1CN(C(=O)c3ccccc3)[C@@](Cc3ccc(F)cc3)(C(=O)OC)[C@@H]21`: the z-score was -0.795.

Turning to `C=CCNC(=O)[C@H]1[C@@H]2C(=O)O[C@@H](c3ccccc3)[C@@H](c3ccccc3)N2[C@@H](c2ccc(O)cc2)[C@]12C(=O)N(C(=O)OCCOC)c1ccccc12`, the z-score stood at 0.164.

Take `CC(C)N1C(=O)c2ccccc2[C@@H](C(=O)NC2CC2)[C@@H]1c1ccc(CO)cc1`: the z-score worked out at 0.417. The figure for `O=C1N(Cc2ccccc2)Cc2ccccc2[C@@H]2OC(c3ccc(OCCCO)cc3)=N[C@]12CCS(=O)(=O)c1ccccc1` is -0.849. The figure for `CC(C)C(=C=CC[C@H](O)c1ccc(OCCO)cc1)C[C@H](O)c1ccccn1` is 0.986; for `COC(=O)c1nc2oc1CC[C@@H](CO)NC(=O)N(C)Cc1cnnn1C[C@H](Cc1ccccc1)NC2=O` it is 1.47.

Take `CCOC(=O)C[C@H]1[C@H](OC(=O)Cc2ccc3c(c2)OCO3)[C@@H](NC(=O)Cc2ccc(OC)cc2)c2cc(OCCCO)ccc2N1C(=O)c1ccc2ccccc2n1`: the z-score was determined as 0.0153.

On to `CCCCCCCCCCC(O)C1C=CC2C(=O)N(C)C(=O)C2N1NC(=O)OC(C)(C)C` (stereo unspecified), for which the z-score was -5.64. Under `O=C1NC(=O)C2C1C=CC(C(O)c1c(F)cccc1Cl)N2Nc1ccc(Cl)cc1Cl` (stereo unspecified) stands -2.2; under `O=C1O[C@H](c2ccccc2)[C@H](c2ccccc2)N2[C@H]1[C@@H](C(=O)Nc1nc3ccccc3s1)[C@]1(C(=O)Nc3ccc(C#CC4(O)CCCCCC4)cc31)[C@H]2c1ccccc1OCCO`, -5.13.

Consider `CC(C)[Si](C#C[Si](C(C)C)(C(C)C)C(C)C)(O[C@H](C)c1cn([C@H](CO)Cc2ccccc2)nn1)C(C)C`, for which the z-score amounted to 1.04.

Consider `COCCCNC(=O)[C@@]1(Sc2ccc(C)cc2)CC(=O)N(C2CCCCC2)[C@@H]1c1ccc(CO)cc1`, for which the z-score is -0.577. The figure for `O=C1C2C=CC(C(O)c3ccccc3)N(Nc3ccccc3F)C2C(=O)N1c1ccccc1` (stereo unspecified) is 0.466; for `CCC[C@@H]1C[C@@]1(CCC)[C@@H](NC(=O)OCc1ccccc1)c1ccc(-c2ccccc2)cc1` it is 1.72; for `N#Cc1ccc(C(O)C2C=CC3C(=O)N(c4ccccc4)C(=O)C3N2Nc2ccccc2)cc1` (stereo unspecified) it is -0.196. Under `C=CCC(OC(C)=O)[C@@H]1[C@@H](N(Cc2ccc(-c3ccccc3)cc2)C(=O)Cc2ccc(F)cc2)c2cc(OCCCO)ccc2N1C(=O)Cc1ccc(OC)cc1` (stereo partly specified) stands -0.103; under `COc1ccc([Si](C)(C)[C@@H]2[C@@H](CC(=O)N(CCO)Cc3ccccc3)O[C@]3(C(=O)N(c4ccccc4)c4ccccc43)[C@H]2C)cc1`, -5.53.

With `COC(=O)[C@@]1(Cc2ccccc2)[C@@H]2C(=CC(=O)[C@H]2CC(=O)C(=O)N(C)C)CN1C(=O)c1ccccc1`, the z-score was -5.21. In the case of `CN(C)C(=O)[C@@]1(Cc2ccccc2CN=[N+]=[N-])N=C(c2ccc(OCCCO)cc2)O[C@H]1c1ccccc1CN=[N+]=[N-]`, the z-score is -3.29.

In the case of `CCOc1cc(C(O)C2C=CC3C(=O)N(c4ccccc4)C(=O)C3N2Nc2ccc(C#N)cc2)ccc1O` (stereo unspecified), the z-score was -1.4.

As for `COc1ccc([Si](C)(C)[C@@H]2[C@@H](CC(=O)N3Cc4ccccc4C[C@H]3CO)O[C@]3(C(=O)N(Cc4cccc(N5C(=O)c6cccc7cccc5c67)c4)c4ccccc43)[C@H]2C)cc1`, the z-score was -0.711.

`COc1ccc(-c2nc(-c3ccccc3)c3c(c2C)CO[Si]3(C(C)C)C(C)C)cn1`: the z-score is -0.82.
